Reference: PubChem BioAssay AID504834 (National Center for Advancing Translational Sciences (NCATS), 2011)
Values joined by “and” are separate entries in the source; they are usually repeats but may differ in a detail not shown here. Identical values can stand only once. Out of some 320,000 compounds screened, about 22,000 (6.9%) were called active. A call without a number means that no potency is given here. Inconclusive results (about 27%) are left out. Calls follow the shape of the dose curve; as a rule, active = well fitted inhibition curve with a large enough effect; inconclusive = small, poorly fitted or top-dose-only effect, or another doubt; inactive = no such curve, though single readings can be large or run the other way. For the sample, actives were picked, then their nearest neighbours and some compounds at random. Some compounds were tested as several samples or in several runs, with calls that do not always agree.

assay: Primary qHTS for delayed death inhibitors of the malarial parasite plastid, 96 hour incubation; conditions: P. falciparum luciferase reporter growth; series mostly up to 28.7 µM
Procedure, shortened: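 P. falciparum expressing integrated firefly luciferase grown in erythrocytes (2% hematocrit, 0.05% parasitemia final) with compounds for 96 hours at 37 C, 5% CO2. Growth inhibition read as loss of luminescence after adding luciferase detection reagent.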
Potency is read from the fitted curve at half-maximal effect.

Row | Compound | Potency
1 | O=C(NC(=S)Nc1ccc(Cl)cc1Cl)C1CC1 | inactive
2 | CCN(CC)Cc1c(C(=O)N/N=C/c2cccc(OCc3ccc(F)cc3)c2)nnn1-c1nonc1N | inactive
3 | COc1ccc([N+](=O)[O-])cc1N(CC(=O)Nc1ccccc1C(=O)N1CCOCC1)S(C)(=O)=O | inactive
4 | Cc1c(OC(C)C(=O)NCC2CCC(C(=O)O)CC2)ccc2c1oc(=O)c1ccccc12 (stereo not given) | 13.1 µM (active)
5 | COc1ccc(-c2cc(=O)oc3cc(OCC(=O)N(C)C4CCS(=O)(=O)C4)ccc23)cc1 (stereo not given) | inactive
6 | COC(=O)C1=C(c2ccc(C(C)=O)cc2)C[C@@H]2CC[C@H]1N2C(=O)NCCNC(C)=O | inactive
7 | COc1cccc(-c2nc(CS(=O)CC(=O)NCc3ccc(F)cc3)c(C)o2)c1 (stereo not given) | inactive
8 | O=C(Cc1ccsc1)N1CCN(S(=O)(=O)c2cc(C(F)(F)F)cc(C(F)(F)F)c2)CC1 | inactive
9 | COc1ccc2[nH]c(C(=O)Nc3ccccc3Cl)cc2c1 | inactive
10 | CC1CCCCC1NC(=O)c1cc(=O)[nH]c2ccccc12 (stereo not given) | inactive
11 | CC(=O)Nc1ccc(Nc2c3ccccc3nc3ccccc23)cc1 | inactive
12 | CN(C)CCN(C(=O)C1=COCCO1)c1nc2ccc(Cl)cc2s1 | inactive
13 | COc1ccc2ccn(C)c2c1 | inactive
14 | COc1cccc(CN(C)CC2CCCN(CCc3ccc(Cl)cc3)C2)c1OC (stereo not given) | 2.94 µM (active)
15 | CC(OC(=O)CCCc1c[nH]c2ccccc12)C(=O)Nc1ccc(S(N)(=O)=O)cc1 (stereo not given) | inactive
16 | CN(Cc1ccc(F)cc1)C(=O)COc1ccc2ccccc2c1 | inactive
17 | CCN(CC)c1ccc(NC(=O)CN2CCN(c3ccccn3)CC2)cc1 | inactive
18 | O=C(CCNC(=O)C1CCN(S(=O)(=O)c2ccccc2)CC1)NC1CC1 | inactive
19 | O=C(NC1CCCCC1)C1CCC(CNS(=O)(=O)c2ccccc2)CC1 (stereo not given) | inactive
20 | CCCn1c(N)c(C(=O)CSc2nc3ccccc3c(=O)n2-c2ccc(OC)cc2)c(=O)[nH]c1=O | inactive
21 | COc1ccc(CNC(=O)c2cc(C(=O)C3CC3)c[nH]2)cc1 | inactive
22 | CCOc1ccc(Cn2nnc(C(=O)NCc3ccccc3)c2N)cc1 | inactive
23 | O=C(NCc1cccs1)c1ccc(CS(=O)Cc2ccccc2Cl)o1 (stereo not given) | inactive
24 | N#Cc1cccc(NC(=O)CCC2CCCC2)c1 | inactive
25 | O=C(Nc1ccccc1)N1CCC(C(=O)N2CCN(Cc3ccccc3)CC2)CC1 | inactive

Row | Compound | Potency
26 | CN(C)S(=O)(=O)c1cccc(NC(=O)COC(=O)c2cc(=O)[nH]c(=O)[nH]2)c1 | inactive
27 | CCOC(=O)C1(C(F)(F)F)N=C(N(C)C)OC(N(C)C)=N1 | 4.15 µM (active)
28 | CC1=C(C(=O)OCc2ccccc2)C(c2ccc(C(F)(F)F)cc2)NC(=O)N1CCCCCC(=O)O (stereo not given) | 13.1 µM (active)
29 | COc1ccc(C(CC(=O)O)NC(=O)Cc2ccccc2)cc1 (stereo not given) | 2.94 µM (active)
30 | COc1ccc(-c2cc(C(=O)N3CCN(c4ccc(F)cc4)CC3)no2)cc1 | inactive
31 | COc1ccc(-c2nn(-c3ccccc3)cc2C(=O)Nc2nccs2)cc1OC | inactive
32 | O=C(COc1ccc(Cl)cc1)Nc1ccc2oc(=O)ccc2c1 | inactive
33 | O=C(CCc1ccccc1Cl)Nc1ccc(S(=O)(=O)Nc2nccs2)cc1 | inactive
34 | Cc1ccc(/C=N/NC(=O)CN2CCN(Cc3ccccc3)CC2)s1 | inactive
35 | O=C(Cc1cccs1)N(CC1CCCO1)C1(C(=O)NC2CCCCC2)CCCCC1 (stereo not given) | inactive
36 | CCOc1ccccc1Nc1ccc(C(=O)O)cc1[N+](=O)[O-] | inactive
37 | CCOC(=O)CSc1nc2ccc(C)cc2n2cnnc12 | inactive
38 | N#Cc1cccc(NC(=O)C2CCCN(C(=O)c3ccc(Cl)cc3)C2)c1 (stereo not given) | 9.28 µM (active)
39 | COc1ccc(NC(=O)N2CCC(Cc3ccccc3)CC2)cc1 | inactive
40 | CCOC(=O)c1c(CC(C)C)csc1/N=C/C1=C(O)CCCC1=O | inactive
41 | Cc1ccc(C(=O)COC(=O)CCN2C(=O)C3C4CCC(C4)C3C2=O)cc1C (stereo not given) | inactive
42 | O=C1CCC(C(=O)N2CCCCO2)CN1Cc1cccc(C(F)(F)F)c1 (stereo not given) | inactive
43 | O=C(CN1CCC(NC(=O)C2CC2)CC1)Nc1ccccc1[N+](=O)[O-] | 0.738 µM (active)
44 | CC(=O)Oc1ccc2c(=O)oc(-c3ccc([N+](=O)[O-])cc3)nc2c1 | 2.33 µM (active)
45 | CCN1C(=NCc2ccc(OC)cc2)N[C@@H](CCc2ccccc2)[C@H](C(=O)NCc2ccc(OC)cc2)[C@H]1C | inactive and 5.22 µM (active)
46 | CCO[C@H]1OC(C(=O)N2CCOCC2)=C[C@@H](c2ccc3c(c2)OCO3)[C@@H]1CCCO | inactive
47 | CC(C)Cc1nnc(NC(=O)CCC(=O)Nc2ccc3cn[nH]c3c2)s1 | inactive
48 | CSc1ccc(S(=O)(=O)N2CCC(C(=O)NCc3ccncc3)CC2)cc1 | 7.38 µM (active)
49 | Cc1ccccc1NCC(=O)N/N=C\c1ccc([N+](=O)[O-])s1 | inactive
50 | Cc1ccc(N(NC(=O)C(C)(C)O)C(=O)c2ccccc2)cc1C | inactive

Row | Compound | Potency
51 | Cc1cccnc1NC(=O)c1cccc(S(=O)(=O)N2CCN(c3ccc(F)cc3)CC2)c1 | inactive
52 | N/C(=N\OC(=O)COc1ccc([N+](=O)[O-])cc1)c1ccc(Br)cc1 | inactive
53 | S=C(Nc1ccc(Br)cc1)NC1CCN(Cc2ccccc2)CC1 | inactive
54 | Cc1ccc(NC(=O)COC(=O)CN2CCCCCC2=O)c(C)c1 | inactive
55 | CCCCCCOC(=O)NCC(O)c1ccccc1 (stereo not given) | inactive
56 | Cc1cc(C(=O)NC2CC(C)(C)Cc3c2cnn3-c2ccccc2)n[nH]1 (stereo not given) | inactive
57 | CC(=O)Oc1ccc(-c2cccc(C(=O)N3CCCCC3)c2)cc1 | inactive
58 | O=C(Nc1ccc2c(c1)CCC2)c1cccc(S(=O)(=O)N2CCN(c3ccc(F)cc3)CC2)c1 | 9.28 µM (active)
59 | Cc1cccc(-c2nc(CS(=O)CC(=O)NC(C)CCc3ccccc3)c(C)o2)c1 (stereo not given) | inactive
60 | COc1cc(N2C(=O)CSC2=S)cc(OC)c1OC | inactive
61 | CCOC(=O)C1CCN(C(=O)COC(=O)C2CCN(S(=O)(=O)c3ccc4c(c3)OCCO4)CC2)CC1 | inactive
62 | Cc1cc(OCC(=O)N2CCN(c3ncccn3)CC2)ccc1Cl | inactive
63 | CC1CCCCC1NC(=O)COC(=O)Cc1ccc(Br)cc1 (stereo not given) | inactive
64 | COC(=O)N/N=C/c1ccc(/C=N/NC(=O)OC)cc1 | inactive
65 | CC(C)OC(=O)c1ccc(COc2ccc3ccc(=O)oc3c2)o1 | inactive
66 | Cc1ccc(S(=O)(=O)N(C)CC(=O)OCC(=O)Nc2ccccc2)cc1 | inactive
67 | CC(C)c1c(O)nc(SCCOc2ccc(Cl)cc2)[nH]c1=O | inactive
68 | CCO[C@@H]1OC(C(=O)N2CCOCC2)=C[C@H](C)[C@H]1CCCO | inactive
69 | CCCS(=O)(=O)N1CCN=C1SCc1cccc(F)c1 | inactive
70 | O=[N+]([O-])c1ccc(NC(=S)N2CCN(c3ccccn3)CC2)cc1 | inactive
71 | COc1cccc(CNC(=O)c2nnn(CC(=O)Nc3cc(C)ccc3C)c2N)c1 | 11.7 µM (active)
72 | Cn1nc(C(C)(C)C)c([N+](=O)[O-])c1C(N)=O | inactive
73 | COc1ccc(S(=O)(=O)NC(C)C(=O)NCc2ccncc2)cc1Cl (stereo not given) | inactive
74 | COc1cccc(/C=N\NC(=O)C2=NNC(=O)C2C)c1O (stereo not given) | 4.15 µM (active)
75 | COc1ccc(C(=O)Nc2sc(C)c(C)c2CN2CCOCC2)cc1 | inactive

Row | Compound | Potency
76 | COc1ccc(C2=NOC(Cn3nc(C(=O)NCc4ccc5c(c4)OCO5)cc3-c3ccccc3)C2)cc1 (stereo not given) | 10.4 µM (active)
77 | S=C(NNC(=S)NC1CC2C=CC1C2)NC1CC2C=CC1C2 (stereo not given) | 9.28 µM (active)
78 | COc1c(O)ccc2c1CN1CCc3cc4c(cc3C1C2)OCO4 (stereo not given) | 3.29 µM (active)
79 | O=C(CN1CCC(O)(c2cccc(C(F)(F)F)c2)CC1)NCCc1ccccc1 | inactive
80 | O=C(CCNC(=O)c1ccc(Br)cc1)NCCCc1ccccc1 | inactive
81 | COc1ccc(CNC(=O)CN2C(=O)NC3(CCCc4sccc43)C2=O)cc1 (stereo not given) | inactive
82 | CCOc1ccc(/C=C/C(=O)N(CC)CC(=O)NCc2cccs2)cc1OC | inactive
83 | COc1cc2c(cc1NC(=O)COC(=O)/C=C/c1ccccc1)oc1ccccc12 | inactive
84 | O=C(CCCN1C(=O)CCC1=O)Nc1ccc(Cl)c(C(F)(F)F)c1 | 2.08 µM (active)
85 | O=C(CN(c1ccc2c(c1)OCCO2)S(=O)(=O)c1ccccc1)Nc1ccc2c(c1)OCO2 | inactive
86 | O=C(CSc1nnc(CN2CCCC2)n1-c1ccc(F)cc1)c1ccc2c(c1)OCO2 | inactive
87 | O=S(=O)(Nc1cccc(-c2ccc(N3CCOCC3)nn2)c1)c1ccc(Cl)c(Cl)c1 | inactive
88 | Cc1ccc(-n2c(SCC(=O)N3CCC(C(=O)O)CC3)nc3ccccc3c2=O)cc1C | inactive
89 | Fc1ccccc1C(c1nnnn1Cc1ccc2c(c1)OCO2)N1CCN(Cc2ccccc2)CC1 (stereo not given) | 1.85 µM (active)
90 | O=C(Nc1ccc(-c2cscn2)cc1)C1CCCN(Cc2ccc(CO)o2)C1 (stereo not given) | inactive
91 | CNC(=O)N1c2ccccc2C=Cc2ccccc21 | inactive
92 | O=C(c1ccc2nc(N3CCOCC3)sc2c1)N1CCN(c2ccc(Cl)cc2)CC1 | inactive
93 | O=C(NC1CCCC1)C1CCN(C(=O)Nc2cccc(Cl)c2)CC1 | inactive
94 | CCCCN1Cc2c(nc3cc(-c4ccccc4)[nH]n3c2=O)C1=O | inactive
95 | CCOc1ccc(S(=O)(=O)N2CCC(C(=O)NCc3ccccn3)CC2)cc1Cl | inactive
96 | Cc1cc2cc(CNC(=O)c3cccs3)ccc2[nH]1 | inactive
97 | CN(CC(=O)NC(=O)Nc1ccccc1F)Cc1ccccc1 | inactive
98 | COC(=O)C1=CN(c2ccc(F)c(F)c2)C=C(C(=O)OC)C1c1ccc([N+](=O)[O-])cc1 | inactive
99 | COc1ccc2c(c1OC)C(=O)N(c1ccc(O)cc1)C2 | inactive
100 | CCCCC(=O)NNC(=S)NC(=O)C(c1ccccc1)c1ccccc1 | inactive
